Experimental data from PubChem BioAssay (Tox21).
Several values for one entry are separate records, joined by “and”; a condition that tells them apart may be missing. Equal values may be shown once. Records with an inconclusive call do not appear. Where a call stands in place of a potency, no number is given. Activity calls are given as the source filed them. Unless noted, calls follow the shape of the dose curve; as a rule, active = well fitted curve in the direction sought with a large enough effect in the repeat runs; inconclusive = weak or mixed curves; inactive = no such curve, though single readings can be large; an effect the other way counts as inactive or inconclusive.

Legend:
[1] = qHTS assay to identify small molecule antagonists of the sonic hedgehog signaling (Shh) pathway (AID 1259369; calls by dose curve; also: nearly all actives have a fitted effect of over 45% in size)
Method in brief: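 Antagonist mode: compound added to 3T3 Gli1-Luc cells followed by conditioned-medium stimulation, 24 h at 37 C, 5% CO2. Inhibition taken as loss of Gli1-driven luciferase luminescence.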

[2] = qHTS assay to identify small molecule agonists or antagonists of the thyroid stimulating hormone receptor (TSHR) signaling pathway - wild type cell line counter screen (AID 1259384; calls by dose curve)
Method in brief: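 Counter screen in untransfected Hek293: compounds (15-point titration, triplicate) plus phosphodiesterase inhibitor Ro20-1724 added after 18 h plating; 30 min RT. Intracellular cAMP via competitive d2/cryptate immunoassay, 1 h incubation.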

[3] = molecular target: Thyrotropin receptor (Homo sapiens) (UniProt P16473); assay: qHTS assay to identify small molecule antagonists of the thyroid stimulating hormone receptor (TSHR) signaling pathway (AID 1259385; calls by dose curve; also: nearly all actives have a fitted effect of over 20% in size; also: potency is read from the fitted curve at half-maximal effect)
Method in brief: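 Antagonist mode: compound-treated TSHR-expressing HEK293 cells were stimulated with 1.5 ng/mL TSH (final) in presence of Ro20-1724 for 30 min at RT. HTRF cAMP detection after 1 h; each compound tested at 15 concentrations, triplicate.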

[4] = qHTS assay to identify small molecule agonists of the estrogen receptor alpha (ER-alpha) signaling pathway in the presence of an antagonist - cell viability counter screen (AID 1259386); also: series mostly up to about 92 µM; nearly all actives have a fitted effect of over 30% in size
Method in brief: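 Compounds tested at 15 concentrations for 22 h at 37C alongside 10.0nM (final) ICI-182,780 antagonist, in VM7Luc4E2 cells grown in phenol red-free, charcoal-stripped medium. Viability read by CellTiter-Fluor fluorescence after 1 h reagent incubation.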

[5] = molecular target: Progesterone receptor (Homo sapiens) (UniProt P06401); assay: qHTS assay to identify small molecule agonists of the progesterone receptor (PR) signaling pathway (AID 1346784; calls by dose curve; also: nearly all actives have a fitted effect of over 30% in size)
Method in brief: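 Agonist mode, quantitative HTS format in a HEK 293T line expressing a UAS-controlled beta-lactamase reporter; 16 hr compound exposure at 37C in 2% charcoal-stripped FBS, then LiveBLAzer B/G FRET fluorescence.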

[6] = qHTS assay to identify small molecule antagonists of the progesterone receptor (PR) signaling pathway - cell viability counter screen (AID 1346798); also: series mostly up to about 92 µM; nearly all actives have a fitted effect of over 50% in size
Method in brief: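 Same-well multiplex: after 16 hr at 37C with compound and R5020 stimulation, HEK293T cells carrying a UAS-bla reporter received LiveBLAzer substrate (2 hr RT), then CellTiter-Glo (30 min RT) for luminescent viability.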

[7] = qHTS assay to identify small molecule agonists of the progesterone receptor (PR) signaling pathway - cell viability counter screen (AID 1346799; calls by dose curve; also: nearly all actives have a fitted effect of over 45% in size)
Method in brief: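 Counter screen for cytotoxicity: compound-treated PR-UAS-bla HEK293T cells (16 hr, 37C, 5% CO2) were assayed with CellTiter-Glo, luminescence measured after 30 min at room temperature.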

[8] = qHTS assay to identify small molecule antagonists of the TGF-beta/Smad signaling pathway - cell viability counter screen (AID 1346824); also: nearly all actives have a fitted effect of over 50% in size
Method in brief: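 Cytotoxicity counter-screen run in the same wells as the beta-lactamase Smad reporter read: CellTiter-Glo luminescence after 30 min at room temperature. HEK 293T SBE-bla cells had 5 hr compound exposure at 37 C with TGF-beta1 (0.25 ng/mL stock).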

[9] = qHTS assay to identify small molecule agonists of the TGF-beta/Smad signaling pathway - cell viability counter screen (AID 1346829); also: top concentration of the series differs between compounds; nearly all actives have a fitted effect of over 45% in size
Method in brief: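 Cytotoxicity counter screen: CellTiter-Glo luminescence (30 min, room temperature) measured in the SBE-bla HEK 293T reporter wells after 5 hr compound treatment at 37 C and the 2 hr substrate step.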

[10] = qHTS assay to identify small molecule agonists of the TGF-beta/Smad signaling pathway (AID 1346859; active = well fitted activation curve with a large enough effect in the signal ratio in the repeat runs, not every such curve was filed as active; the % refers to the signal ratio; also: series mostly up to about 77 µM)
Method in brief: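 Smad-responsive beta-lactamase reporter cells (HEK 293T) received compounds from DMSO stocks after overnight attachment, were incubated 5 hr, then treated 2 hr with FRET substrate before dual-emission fluorescence measurement (405 nm excitation).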

[11] = molecular target: Thyrotropin-releasing hormone receptor (Homo sapiens) (UniProt P34981); assay: qHTS assay to identify small molecule antagonists of the thyrotropin-releasing hormone receptor (TRHR) signaling pathway (AID 1346877; active = well fitted inhibition curve with a large enough effect in the repeat runs, not every such curve was filed as active; also: series mostly up to about 51 µM)
Method in brief: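 Antagonist mode: after a 5 min room-temperature compound exposure, cells were stimulated with 1 nM (final) TRH. Dye-loaded TRHR-HEK293 cells were used, and calcium-dependent fluorescence was followed for 3 min, with 15-point titrations run in triplicate.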

[12] = molecular target: Thyrotropin-releasing hormone receptor (Homo sapiens) (UniProt P34981); assay: qHTS assay to identify small molecule agonists of the thyrotropin-releasing hormone receptor (TRHR) signaling pathway (AID 1346891; calls by dose curve;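 also: HEK293 cells expressing TRHR with calcium dye readout; series mostly up to about 58 µM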)
Method in brief: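 Agonist-mode calcium mobilisation screen: TRHR-transfected HEK293 cells cultured overnight (18 h), dye-loaded for 2 h at 37 °C, exposed to compounds, and monitored by fluorescence for 3 min.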

[13] = qHTS assay to identify small molecule agonists of the androgen receptor (AR) signaling pathway in the presence of an antagonist - cell viability counter screen (AID 1259379); also: nearly all actives have a fitted effect of over 25% in size; also: potency is read from the fitted curve at half-maximal effect
Method in brief: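 Cytotoxicity counter-screen run in the same wells as the nilutamide-challenged (3.0 µM final) AR agonist assay in MDA-kb2 cells. Compounds tested at 15 concentrations for 16 h, 37 °C without CO2; CellTiter-Fluor fluorescence read.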

[14] = qHTS assay to identify small molecule antagonists of the estrogen receptor beta (ER-beta) signaling pathway - cell viability counter screen (AID 1259382);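 also: HEK293T cells carrying ER-beta-UAS-bla reporter stimulated with estradiol; series mostly up to about 92 µM; nearly all actives have a fitted effect of over 55% in size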
Method in brief: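 Cytotoxicity was measured in the same wells by CellTiter-Glo luminescence after 30 min at room temperature. Cells were ER-beta-bla HEK293T in charcoal-stripped serum, given compound together with 1 nM E2 and incubated 16 h at 37C.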

[15] = molecular target: Estrogen receptor beta (Homo sapiens) (UniProt Q92731); assay: qHTS assay to identify small molecule agonists of the estrogen receptor beta (ER-beta) signaling pathway (AID 1259377; active = well fitted activation curve with a large enough effect in the signal ratio in the repeat runs, not every such curve was filed as active; the % refers to the signal ratio)
Method in brief: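 A UAS-controlled beta-lactamase reporter in ER-beta-UAS-bla HEK293T cells reports receptor activation. Compounds act for 16 hr at 37C in 2% charcoal-stripped serum, and a FRET substrate is read by fluorescence after 2 hours.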

[16] = molecular target: Estrogen receptor beta (Homo sapiens) (UniProt Q92731); assay: qHTS assay to identify small molecule antagonists of the estrogen receptor beta (ER-beta) signaling pathway (AID 1259378; active = well fitted inhibition curve with a large enough effect in the signal ratio in the repeat runs, not every such curve was filed as active; the % refers to the signal ratio)
Method in brief: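 Antagonist mode: compounds added to beta-lactamase reporter HEK293T ER-beta-UAS cells stimulated with E2 (1nM final), 16 hr at 37C. LiveBLAzer B/G FRET substrate, 2 hours room temperature, fluorescence read-out.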

[17] = qHTS assay to identify small molecule agonists of the estrogen receptor beta (ER-beta) signaling pathway - cell viability counter screen (AID 1259380); also: nearly all actives have a fitted effect of over 30% in size
Method in brief: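 Cell viability counter screen: CellTiter-Glo luminescence (30 min, room temperature) measured in the same wells as the beta-lactamase readout, after 16 hr compound exposure at 37C of ER-beta-bla HEK293T cells in 2% charcoal-stripped FBS medium.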

[18] = molecular target: Progesterone receptor (Homo sapiens) (UniProt P06401); assay: qHTS assay to identify small molecule antagonists of the progesterone receptor (PR) signaling pathway (AID 1346795; active = well fitted inhibition curve with a large enough effect in the signal ratio in the repeat runs, not every such curve was filed as active; the % refers to the signal ratio)
Method in brief: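 HEK293T PR-UAS-bla reporter cells in charcoal-stripped serum (2%) received compound after a 6 hr settling period, followed by R5020 agonist at 1 nM final; 16 hr incubation preceded the FRET substrate step and fluorescence measurement.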

[19] = molecular target: Estrogen receptor (Homo sapiens) (UniProt P03372); assay: qHTS assay to identify small molecule agonists of the estrogen receptor alpha (ER-alpha) signaling pathway in the presence of an antagonist (AID 1259383; calls by dose curve; also: nearly all actives have a fitted effect of over 15% in size; also: potency is read from the fitted curve at half-maximal effect; as to activation: top concentration of the series differs between compounds)
Method in brief: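 Agonist-mode confirmation run in the presence of 10.0nM (final) ICI-182,780 antagonist. The reporter was ERE-driven luciferase in VM7Luc4E2 cells, grown in charcoal-stripped serum. Cells were exposed to 15-concentration compound series for 22hr, then ONE-Glo luminescence was read.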

[20] = molecular target: Androgen receptor (Homo sapiens) (UniProt P10275); assay: qHTS assay to identify small molecule agonists of the androgen receptor (AR) signaling pathway in the presence of an antagonist (AID 1259381; calls by dose curve; also: nearly all actives have a fitted effect of over 15% in size)
Method in brief: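 Agonist-mode confirmation run against 3.0 uM final nilutamide: compounds titrated at 15 concentrations onto MDA-kb2 MMTV-luciferase reporter cells. Luminescence measured with ONE-Glo following 16 hr incubation, 37C, 0% CO2.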

Thyrotropin receptor (Homo sapiens), sequence (P16473 whole entry, looked up): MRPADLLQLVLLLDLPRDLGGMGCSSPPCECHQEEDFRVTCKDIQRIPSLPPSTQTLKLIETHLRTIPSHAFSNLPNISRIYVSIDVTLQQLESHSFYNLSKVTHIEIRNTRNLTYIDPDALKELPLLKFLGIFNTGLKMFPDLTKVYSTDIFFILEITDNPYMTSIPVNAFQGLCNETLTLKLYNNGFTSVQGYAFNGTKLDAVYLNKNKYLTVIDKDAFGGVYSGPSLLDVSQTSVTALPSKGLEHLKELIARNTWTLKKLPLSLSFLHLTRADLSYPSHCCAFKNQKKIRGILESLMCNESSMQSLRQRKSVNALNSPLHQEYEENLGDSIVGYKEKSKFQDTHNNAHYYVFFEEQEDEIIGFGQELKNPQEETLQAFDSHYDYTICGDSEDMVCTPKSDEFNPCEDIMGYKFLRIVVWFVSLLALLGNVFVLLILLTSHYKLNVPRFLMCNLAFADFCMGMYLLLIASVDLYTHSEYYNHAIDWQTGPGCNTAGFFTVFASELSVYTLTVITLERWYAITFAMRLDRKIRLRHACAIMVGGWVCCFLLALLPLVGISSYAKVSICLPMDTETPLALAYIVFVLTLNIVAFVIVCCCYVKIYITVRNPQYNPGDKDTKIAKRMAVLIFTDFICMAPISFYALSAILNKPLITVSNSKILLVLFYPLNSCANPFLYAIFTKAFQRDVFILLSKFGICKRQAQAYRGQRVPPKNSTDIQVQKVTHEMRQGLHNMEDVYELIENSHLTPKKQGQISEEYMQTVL
Progesterone receptor (Homo sapiens), sequence (P06401 whole entry, looked up): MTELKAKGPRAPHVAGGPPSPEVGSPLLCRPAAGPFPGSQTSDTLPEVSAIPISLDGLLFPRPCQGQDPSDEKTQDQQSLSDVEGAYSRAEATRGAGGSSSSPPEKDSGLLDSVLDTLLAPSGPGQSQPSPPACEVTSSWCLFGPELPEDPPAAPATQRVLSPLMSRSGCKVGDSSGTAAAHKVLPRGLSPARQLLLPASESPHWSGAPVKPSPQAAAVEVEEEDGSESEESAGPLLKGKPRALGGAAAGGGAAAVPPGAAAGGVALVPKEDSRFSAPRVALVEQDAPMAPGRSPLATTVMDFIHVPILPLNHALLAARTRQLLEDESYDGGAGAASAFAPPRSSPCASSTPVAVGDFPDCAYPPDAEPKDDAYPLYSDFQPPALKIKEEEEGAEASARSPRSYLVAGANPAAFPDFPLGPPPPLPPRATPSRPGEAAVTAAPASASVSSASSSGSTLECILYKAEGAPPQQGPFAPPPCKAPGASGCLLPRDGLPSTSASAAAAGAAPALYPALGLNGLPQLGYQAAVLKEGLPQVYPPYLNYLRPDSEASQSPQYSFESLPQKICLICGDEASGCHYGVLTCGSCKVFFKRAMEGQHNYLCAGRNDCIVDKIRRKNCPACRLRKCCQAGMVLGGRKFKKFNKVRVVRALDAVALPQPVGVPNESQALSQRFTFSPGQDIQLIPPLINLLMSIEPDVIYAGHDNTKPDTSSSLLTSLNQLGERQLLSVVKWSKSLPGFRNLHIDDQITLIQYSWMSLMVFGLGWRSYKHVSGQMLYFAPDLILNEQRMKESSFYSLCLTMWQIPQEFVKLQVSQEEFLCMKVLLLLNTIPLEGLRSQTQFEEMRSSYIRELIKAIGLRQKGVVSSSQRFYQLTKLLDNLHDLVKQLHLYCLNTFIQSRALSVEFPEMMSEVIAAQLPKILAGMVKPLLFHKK
Thyrotropin-releasing hormone receptor (Homo sapiens), sequence (P34981 whole entry, looked up): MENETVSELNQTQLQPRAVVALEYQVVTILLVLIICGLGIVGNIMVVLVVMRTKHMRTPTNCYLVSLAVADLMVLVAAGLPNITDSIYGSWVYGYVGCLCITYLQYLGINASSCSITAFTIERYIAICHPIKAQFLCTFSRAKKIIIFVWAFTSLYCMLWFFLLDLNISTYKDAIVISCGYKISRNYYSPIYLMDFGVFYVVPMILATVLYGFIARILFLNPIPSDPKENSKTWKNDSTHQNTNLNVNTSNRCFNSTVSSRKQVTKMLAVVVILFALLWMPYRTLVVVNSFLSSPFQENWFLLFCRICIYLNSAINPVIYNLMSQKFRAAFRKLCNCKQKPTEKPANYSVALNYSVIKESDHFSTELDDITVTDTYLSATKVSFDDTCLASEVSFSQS
Estrogen receptor beta (Homo sapiens), sequence (Q92731 whole entry, looked up): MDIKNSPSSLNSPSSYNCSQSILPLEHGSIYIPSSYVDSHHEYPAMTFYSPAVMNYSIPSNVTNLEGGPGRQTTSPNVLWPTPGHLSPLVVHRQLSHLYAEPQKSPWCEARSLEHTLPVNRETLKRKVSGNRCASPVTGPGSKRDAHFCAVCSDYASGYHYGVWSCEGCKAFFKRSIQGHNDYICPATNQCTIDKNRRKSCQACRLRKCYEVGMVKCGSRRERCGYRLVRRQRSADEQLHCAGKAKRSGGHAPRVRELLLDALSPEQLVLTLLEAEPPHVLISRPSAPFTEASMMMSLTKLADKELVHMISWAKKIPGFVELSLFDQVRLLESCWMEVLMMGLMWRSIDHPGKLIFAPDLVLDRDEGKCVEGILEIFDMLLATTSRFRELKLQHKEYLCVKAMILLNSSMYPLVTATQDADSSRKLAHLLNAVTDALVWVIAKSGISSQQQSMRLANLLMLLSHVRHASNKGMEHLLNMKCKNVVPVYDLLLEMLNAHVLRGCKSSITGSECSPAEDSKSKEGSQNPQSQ
Estrogen receptor (Homo sapiens), sequence (P03372 whole entry, looked up): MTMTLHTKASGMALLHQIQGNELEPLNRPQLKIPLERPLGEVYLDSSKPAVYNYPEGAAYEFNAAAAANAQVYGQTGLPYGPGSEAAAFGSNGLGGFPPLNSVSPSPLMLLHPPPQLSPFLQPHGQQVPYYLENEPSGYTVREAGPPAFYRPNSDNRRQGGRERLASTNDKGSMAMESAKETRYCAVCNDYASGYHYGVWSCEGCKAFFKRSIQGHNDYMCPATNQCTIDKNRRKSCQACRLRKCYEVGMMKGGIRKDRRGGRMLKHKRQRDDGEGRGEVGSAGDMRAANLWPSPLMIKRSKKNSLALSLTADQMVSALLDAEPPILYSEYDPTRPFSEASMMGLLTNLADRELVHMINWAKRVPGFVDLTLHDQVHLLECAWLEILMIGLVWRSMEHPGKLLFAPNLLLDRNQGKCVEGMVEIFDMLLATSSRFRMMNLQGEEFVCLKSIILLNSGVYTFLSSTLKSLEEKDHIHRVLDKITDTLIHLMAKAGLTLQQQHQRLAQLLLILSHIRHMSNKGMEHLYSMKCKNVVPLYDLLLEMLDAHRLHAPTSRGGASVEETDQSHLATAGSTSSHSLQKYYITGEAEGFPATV
Androgen receptor (Homo sapiens), sequence (P10275 whole entry, looked up): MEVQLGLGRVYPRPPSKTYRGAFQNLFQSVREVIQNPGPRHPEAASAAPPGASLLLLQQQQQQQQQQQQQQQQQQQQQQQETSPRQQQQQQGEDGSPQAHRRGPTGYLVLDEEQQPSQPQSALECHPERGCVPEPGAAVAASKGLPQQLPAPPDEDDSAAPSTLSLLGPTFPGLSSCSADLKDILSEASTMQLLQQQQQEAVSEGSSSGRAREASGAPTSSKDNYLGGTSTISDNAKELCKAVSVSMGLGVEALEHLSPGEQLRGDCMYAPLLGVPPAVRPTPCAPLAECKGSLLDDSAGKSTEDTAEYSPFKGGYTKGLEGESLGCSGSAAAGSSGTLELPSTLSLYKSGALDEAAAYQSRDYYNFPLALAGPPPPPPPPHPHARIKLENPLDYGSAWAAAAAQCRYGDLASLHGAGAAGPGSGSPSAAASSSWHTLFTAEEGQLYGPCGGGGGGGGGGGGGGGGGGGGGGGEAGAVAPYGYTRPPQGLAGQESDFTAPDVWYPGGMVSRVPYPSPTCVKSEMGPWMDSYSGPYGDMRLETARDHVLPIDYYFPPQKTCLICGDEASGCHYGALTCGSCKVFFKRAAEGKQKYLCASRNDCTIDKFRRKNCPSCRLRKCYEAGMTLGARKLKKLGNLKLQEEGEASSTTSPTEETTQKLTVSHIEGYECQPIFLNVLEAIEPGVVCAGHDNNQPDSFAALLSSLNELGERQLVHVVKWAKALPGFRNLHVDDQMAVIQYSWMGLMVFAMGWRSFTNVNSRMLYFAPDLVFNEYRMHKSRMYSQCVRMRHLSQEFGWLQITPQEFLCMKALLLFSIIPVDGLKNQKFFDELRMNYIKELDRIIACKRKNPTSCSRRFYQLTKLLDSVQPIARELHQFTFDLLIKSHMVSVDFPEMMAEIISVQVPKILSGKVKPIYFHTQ

Row | Compound | Potency [1] | outcome [2] | Potency [3] | Potency [4] | Potency [5] | Potency [6] | Potency [7] | Potency [8] | Potency [9] | outcome [10] | Potency [11] | outcome [12] | Potency [13] | Potency [14] | Potency [15] | Potency [16] | Potency [17] | Potency [18] | Potency [19] | Potency [20]
1 | Nc1ccccc1C(=O)OCCc1ccccc1 | inactive | inactive | inactive | inactive | inactive | inactive | inactive | inactive | inactive | inactive | inactive | inactive | – | – | – | – | – | – | – | –
2 | O=[N+]([O-])/C=C/c1ccccc1 | – | inactive | 27.8 µM (active) and 21.7 µM (active) | inactive | – | inactive | inactive | inactive | – | inactive | inactive | inactive | 44 µM (active) and 68.6 µM (active) | inactive | – | – | – | – | – | –
3 | CC(C)(C#N)C(C)(C)C#N | – | inactive | inactive | inactive | inactive | inactive | inactive | inactive | – | inactive | – | – | inactive | inactive | inactive | inactive | inactive | inactive | – | –
4 | C#C[C@]1(O)CC[C@H]2[C@@H]3CCC4=CC(=O)CCC4=C3C=C[C@@]21CC | – | inactive | inactive | inactive | – | – | – | inactive | inactive | – | inactive | inactive | – | inactive | – | – | – | – | 1.06 µM (active) | –
5 | COC1=CC(=O)O[C@@H](/C=C/c2ccc3c(c2)OCO3)C1 | – | inactive | inactive | inactive | inactive | inactive | – | inactive | inactive | inactive | inactive | inactive | inactive | inactive | – | – | – | – | – | –
6 | CCOC(=O)c1cn2nc(OP(=S)(OCC)OCC)cc2nc1C | – | inactive | – | inactive | inactive | – | – | inactive | – | – | – | – | inactive | inactive | inactive | – | inactive | – | inactive | –
7 | CCN(C(C)=O)c1cccc(-c2ccnc3c(C#N)cnn23)c1 | – | inactive | inactive | inactive | inactive | inactive | inactive | inactive | inactive | inactive | inactive | inactive | inactive | inactive | – | – | – | inactive | inactive | –
8 | Nc1cccc2ccccc12 | – | inactive | inactive | inactive | inactive | inactive | inactive | inactive | inactive | inactive | inactive | inactive | inactive | inactive | – | – | inactive | – | inactive | –
9 | O=C(NC(=O)c1cc(F)c(F)cc1Cl)Nc1cc(F)ccc1N1CCC(C(=O)O)CC1 | – | inactive | inactive | inactive | inactive | – | – | inactive | – | inactive | inactive | inactive | inactive | inactive | – | – | inactive | inactive | inactive | –
10 | CN1CC[C@]23c4c5ccc(O)c4O[C@H]2[C@@H](O)C=C[C@H]3[C@H]1C5 | – | inactive | inactive | inactive | inactive | inactive | inactive | inactive | inactive | inactive | inactive | inactive | inactive | inactive | – | – | inactive | inactive | – | inactive
11 | Oc1cccc(Cl)c1 | inactive | inactive | – | inactive | inactive | inactive | inactive | – | – | inactive | inactive | inactive | – | inactive | – | – | inactive | inactive | inactive | –
